The target of test [1] is Peroxisome proliferator-activated receptor gamma (Homo sapiens) (UniProt P37231). The experiment in a line: OT_PPARg_PPARgSRC1_1440: Odyssey Thera (OT) 24-hour Protein-Complementation Assay for Peroxisome Proliferator-activated Receptor Gamma/ SRC-1 Co-activator (AID 2283388; active means hit-call score of the fitted dose curve at least 0.9, where 1 is the maximum). The method in brief:
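HEK293T cells transiently transfected with PPARg and SRC-1 fused via (Gly4Ser)2 linker to split Venus YFP fragments (IFP1/IFP2) were dosed 24 h; fixed, Draq5-stained, imaged at 488/635 nm; nuclear/cytoplasmic fluorescence ratio scored versus DMSO baseline, gain-of-signal.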

Test [2] is described as follows: CEETOX_H295R_11DCORT: CeeTox H295R High-throughput Steroidogenesis Assay for 11-Deoxycortisol (11DCORT) (AID 2283432).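 On AC50: 11-deoxycortisol secreted into the medium measured by LC-MS/MS.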 As to conditions: actives raise or lower the signal. The method in brief: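 Adrenal carcinoma line H295R, run per OECD 456 with minor changes, was forskolin-stimulated (10 uM, 48 h) before a 48 h chemical exposure at 0.1% DMSO. Secreted 11-deoxycortisol was quantified by HPLC-MS/MS.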

Test [3] can be described thus: CEETOX_H295R_OHPREG: CeeTox H295R High-throughput Steroidogenesis Assay for OH-Pregnenolone (OHPREG) (AID 2283434). As to conditions: actives raise or lower the signal. The method in brief: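 Secreted 17alpha-hydroxypregnenolone measured by HPLC-MS/MS after liquid-liquid extraction. Human adrenal H295R cells received 48 h forskolin (10 uM) stimulation before 48 h chemical exposure at 0.1% final DMSO; MTT viability in same wells; bidirectional fit against DMSO.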

Test [4] can be described thus: CEETOX_H295R_OHPROG: CeeTox H295R High-throughput Steroidogenesis Assay for OH-Progesterone (OHPROG) (AID 2283435).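 On AC50: 17alpha-hydroxyprogesterone secreted into medium measured by HPLC-MS/MS.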 As to conditions: actives raise or lower the signal. The method in brief:
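Human adrenocortical H295R cells, passage 10 or lower, were treated with chemical for 48 h after forskolin priming, and hormone output in the medium was quantified by LC-MS/MS.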

A short description of test [5]: CEETOX_H295R_CORTIC: CeeTox H295R High-throughput Steroidogenesis Assay for Corticosterone (CORTIC) (AID 2283437). As to conditions: actives raise or lower the signal. The method in brief:
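Medium corticosterone was quantified by tandem mass spectrometry following 48 hours of chemical exposure (0.1% DMSO) in human H295R cells previously stimulated 48 hours with 10 uM forskolin. Viability checked by MTT; chemicals diluted and retested when viability fell below 70%.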

Test [6] in a line: CEETOX_H295R_CORTISOL: CeeTox H295R High-throughput Steroidogenesis Assay for Cortisol (AID 2283438).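 Further: cortisol secreted into medium quantified by LC-MS/MS.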 As to conditions: actives raise or lower the signal. The method in brief:
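Steroidogenesis in H295R, per modified OECD 456: 48 h forskolin (10 uM), then 48 h exposure, 0.1% DMSO. Cortisol by extraction and tandem MS; viability by MTT (570/650 nm); cytotoxic chemicals diluted and re-tested.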

A short description of test [7]: CEETOX_H295R_DOC: CeeTox H295R High-throughput Steroidogenesis Assay for DOC (AID 2283439). As to conditions: actives raise or lower the signal. The method in brief: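 H295R, fsk 10 uM ×48 h pre, cmpd ×48 h (0.1% DMSO). Media → MTBE extr. → LC-MS/MS, DOC. Bidirectional fit vs DMSO; MTT viability same wells, re-test diluted if <70%.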
Test [8] is described as follows: CEETOX_H295R_ESTRADIOL: CeeTox H295R High-throughput Steroidogenesis Assay for Estradiol (AID 2283440).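 Further: estradiol secreted into medium quantified by LC-MS/MS after dansyl derivatisation.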 As to conditions: actives raise or lower the signal. The method in brief:
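H295R adrenocortical cells were prestimulated with 10 uM forskolin for 48 h, then exposed to test chemical in 0.1% DMSO for 48 h. Medium estradiol was extracted with MTBE, dansyl-derivatized and quantified by HPLC-MS/MS; bidirectional fit versus DMSO.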

Test [9] in a line: CEETOX_H295R_ESTRONE: CeeTox H295R High-throughput Steroidogenesis Assay for Estrone (AID 2283441).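 Further: estrone secreted into medium measured by LC-MS/MS after dansyl derivatization.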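 On AC50: human adrenal H295R cells prestimulated with forskolin for two days.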 As to conditions: actives raise or lower the signal. The method in brief: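 Forskolin-stimulated H295R cells are treated 48 h with chemical, and estrone in the medium is measured by LC-MS/MS. Activity is fitted in both directions relative to DMSO controls, with chemicals diluted until MTT viability reaches at least 70%.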

The nature of test [10]: CEETOX_H295R_ANDR: CeeTox H295R High-throughput Steroidogenesis Assay for Androstenedione (ANDR) (AID 2283436). As to conditions: actives raise or lower the signal. The method in brief:
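Medium from 48 h chemical-treated H295R adrenal cells was extracted with MTBE and androstenedione measured by LC-MS/MS. Activity was fit in both directions relative to DMSO. Cytotoxic concentrations were re-tested after dilution until MTT viability reached ≥70%.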

Active and inactive are the calls of the source. How the source made its calls, unless noted: active means hit-call score of the fitted dose curve at least 0.9, where 1 is the maximum; inactive means score below 0.9.

Broadly, the AC50 is the concentration giving half of the maximal activity seen.

Chain of Peroxisome proliferator-activated receptor gamma (Homo sapiens) (P37231 whole entry, looked up, the tested form may be a part): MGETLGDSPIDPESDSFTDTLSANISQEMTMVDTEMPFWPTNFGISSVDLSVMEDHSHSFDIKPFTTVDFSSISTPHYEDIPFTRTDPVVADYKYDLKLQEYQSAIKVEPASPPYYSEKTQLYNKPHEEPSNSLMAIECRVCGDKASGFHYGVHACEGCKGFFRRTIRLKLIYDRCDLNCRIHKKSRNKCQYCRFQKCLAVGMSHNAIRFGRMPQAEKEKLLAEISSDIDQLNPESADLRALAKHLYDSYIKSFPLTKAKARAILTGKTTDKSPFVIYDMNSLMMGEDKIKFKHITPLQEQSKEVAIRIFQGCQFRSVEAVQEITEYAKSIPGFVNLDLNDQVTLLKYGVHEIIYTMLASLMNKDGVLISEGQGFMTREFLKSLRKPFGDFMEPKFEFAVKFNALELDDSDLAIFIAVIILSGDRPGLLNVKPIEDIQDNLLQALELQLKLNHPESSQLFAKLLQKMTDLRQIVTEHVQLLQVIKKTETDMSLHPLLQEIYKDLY

For `N#CN=C1SCCN1Cc1ccc(Cl)nc1`, the compound was called inactive in [1], in test [2], in test [4], in test [5], in [6] and in test [7]. In addition, the AC50 in test [3] was 50 µM (active).

`CCNP(=S)(OC)O/C(C)=C/C(=O)OC(C)C` (centres undefined): the compound was called inactive in test [1], in test [4], in test [6], in test [8] and in test [9]. The AC50 in [2] was 65.9 µM (active); in [3], 61.8 µM (active); in [5], 50 µM (active); in [7], 50 µM (active).

As to `CC1(C)CCC(=Cc2ccc(Cl)cc2)C1(O)Cn1cncn1` (centres undefined), the compound was classed as inactive in test [1], in test [2], in test [3], in test [4], in [10] and in test [5]. Besides, the outcome in [8] and in test [9] was inactive. For the same compound, the concentration at half-maximal activity (AC50) in [6] is 5 µM (active); in [7] it was 1.59 µM (active).

On to `O=C1C2CC=CCC2C(=O)N1SC(Cl)(Cl)Cl` (centres undefined), for which the outcome in test [1], in test [3], in test [4], in test [8] and in [9] was inactive.

For `CC(C)Oc1cccc(NC(=O)c2ccccc2C(F)(F)F)c1`, the call in [1], in test [3], in test [5], in [8] and in [9] was inactive. For the same compound, the AC50 is 28.9 µM (active) in test [2], 13.7 µM (active) in test [4], 37.5 µM (active) in test [6] and 7.26 µM (active) in [7].

`C=CCOC(=O)C(C)(C)OC(=O)c1cc(-n2c(=O)cc(C(F)(F)F)n(C)c2=O)ccc1Cl`: in [1], the compound was called inactive.

For `CC(C)NC(=O)N1CC(=O)N(c2cc(Cl)cc(Cl)c2)C1=O`, the outcome in test [1] was inactive. Besides, the AC50 is 10.3 µM (active) in test [3] and 19 µM (active) in test [4].

For `COCC(=O)N(c1c(C)cccc1C)C(C)C(=O)OC` (centres undefined), the outcome in test [1], in [3], in [4], in test [8] and in test [9] was inactive.

With `CCCCC(C#N)(Cn1cncn1)c1ccc(Cl)cc1` (centres undefined), the compound was classed as inactive in test [1] and in test [5]. Moreover, the concentration at half-maximal activity (AC50) is 51 µM (active) in test [2]; 7.87 µM (active) in test [3]; 4.02 µM (active) in test [4]; 0.832 µM (active) in test [6]; 36.5 µM (active) in [7].

`CCCN(CC)CC1COC2(CCC(C(C)(C)C)CC2)O1` (centres undefined): the AC50 is 0.202 µM (active) in test [2], 0.131 µM (active) in test [3], 0.112 µM (active) in test [4] and 0.812 µM (active) in test [7]. The compound was classed as inactive in [5], in test [6], in [8] and in test [9].

`Cc1c(COC(=O)[C@@H]2[C@H](/C=C(\Cl)C(F)(F)F)C2(C)C)cccc1-c1ccccc1`: the call in [1], in test [3], in test [4], in test [8] and in test [9] was inactive.

Consider `Nc1cnn(-c2ccccc2)c(=O)c1Cl`, for which the call in test [1], in test [2], in test [3], in test [4], in [5] and in [6] was inactive. The compound was called inactive in test [7], in test [8] and in test [9].

As for `COP(=S)(OC)SCn1nnc2ccccc2c1=O`, the compound was called inactive in [1], in [3], in [10], in [8] and in [9]. Moreover, the AC50 in test [4] was 2.27 µM (active).

As to `CCOC(=O)C(C)OC(=O)c1cc(Oc2ccc(C(F)(F)F)cc2Cl)ccc1[N+](=O)[O-]` (centres undefined), the compound was called inactive in [1], in [2], in test [3], in [4], in test [5] and in test [6]. In addition, the call in [7], in test [8] and in test [9] was inactive.

For the compound `CCOc1cc(C(C)(C)C)ccc1C1COC(c2c(F)cccc2F)=N1` (centres undefined), the compound was classed as inactive in [1], in test [4], in [10] and in [9].

Take `CCOc1nc(C(Cl)(Cl)Cl)ns1`: the result in test [1], in test [3], in test [4], in test [8] and in test [9] was inactive.

`CCC(C)n1c(=O)[nH]c(C)c(Br)c1=O` (centres undefined): the compound was classed as inactive in test [1], in test [3], in test [4], in test [8] and in test [9].

For `COCc1cnc(C2=NC(C)(C(C)C)C(=O)N2)c(C(=O)O)c1` (centres undefined), the outcome in test [1], in test [2], in test [3], in test [4], in test [10] and in test [5] was inactive. In addition, the call in test [6], in test [7], in test [8] and in [9] was inactive.

Consider `CC(C)(C)C(=O)C(Oc1ccc(Cl)cc1)n1cncn1` (centres undefined), for which the compound was classed as inactive in [1], in test [5] and in [7]. Besides, the concentration at half-maximal activity (AC50) was 58.9 µM (active) in [2]; 21.6 µM (active) in test [3]; 21 µM (active) in [4]; 21.2 µM (active) in test [6]; 21.7 µM (active) in test [8]; 41.2 µM (active) in [9].

Consider `CCOP(=S)(OCC)Oc1nc(Cl)n(C(C)C)n1`, for which the outcome in test [1], in [2], in [3], in test [5], in test [6] and in test [7] was inactive. The AC50 in test [4] is 35.8 µM (active).

In the case of `CC1(C)CON(Cc2ccccc2Cl)C1=O`, the result in [1], in test [3], in [4], in [8] and in test [9] was inactive.

`N#Cc1c(Cl)cccc1Cl`: the result in test [1], in test [2], in [3], in test [4], in [5] and in test [6] was inactive. Besides, the compound was called inactive in test [7], in test [8] and in [9].

With `Clc1nc(Cl)nc(Nc2ccccc2Cl)n1`, the result in test [1], in test [2], in test [3], in test [4], in [5] and in [6] was inactive. The result in test [8] and in test [9] was inactive. In [7], the AC50 is 2.71 µM (active).

Turning to `COc1cc(Cl)c(OC)cc1Cl`, the call in test [1], in [2], in test [3], in [4], in test [5] and in [6] was inactive. Also, the call in test [7], in [8] and in [9] was inactive.

As to `CC1(C)C(C=C(Cl)Cl)C1C(=O)OC(C#N)c1cccc(Oc2ccccc2)c1` (centres undefined), the compound was called inactive in [1], in test [2], in [3], in [4], in [5] and in test [6]. Besides, the compound was called inactive in test [7], in test [8] and in test [9].

(Values after PubChem BioAssay (EPA / NIEHS).)
